Screens (PubChem BioAssay)
FEN1 inh: human FEN1 inhibition; P39748; Recombinant FEN1 flap cleavage, fluorescence, 15 min; Potency, µM (highest dose often 114 µM), without a hit: at the highest dose activity change, negative = inhibition, most hits filed as inhibitors; 0.35% of 390,000 active; note: potency is the fitted concentration of half-maximal effect; % is set by controls: 0 for no effect and ±100 for the full control effect; nearly all actives have a fitted effect of over 65% in size
Target sequence (P39748 whole entry, looked up): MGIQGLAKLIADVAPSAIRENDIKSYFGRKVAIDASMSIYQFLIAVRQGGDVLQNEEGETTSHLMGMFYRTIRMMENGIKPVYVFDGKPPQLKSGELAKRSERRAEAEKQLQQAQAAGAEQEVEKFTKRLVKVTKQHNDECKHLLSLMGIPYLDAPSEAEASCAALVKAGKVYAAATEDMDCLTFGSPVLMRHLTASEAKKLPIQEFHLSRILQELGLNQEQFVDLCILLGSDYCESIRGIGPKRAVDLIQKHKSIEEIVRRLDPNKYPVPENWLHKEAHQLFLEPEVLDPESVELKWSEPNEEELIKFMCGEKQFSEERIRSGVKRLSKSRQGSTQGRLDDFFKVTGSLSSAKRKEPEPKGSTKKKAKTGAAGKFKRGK
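Compounds are tested as a concentration series against 10 nM FEN1; after a 15 min room-temperature preincubation, 50 nM substrate starts cleavage, with plate reads at 0 and 15 min. Normalized responses are fitted by a Hill equation.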
PLK1 PBD block: inhibitors of human PLK1 polo-box domain binding. Plk1 PBD binding of FITC phosphopeptide, fluorescence polarization. Potency, µM, inactives show max response, negative = inhibition, hits mostly inhibitors. 2.8% of 360,000 active. P53350. AID 720504; note: potency is the fitted concentration of half-maximal effect; series mostly up to about 57 µM; % is set by controls: 0 for no effect and ±100 for the full control effect; nearly all actives have a fitted effect of over 65% in size
PI5P4Ka inh: PI5P4K alpha (human) kinase inhibition; P48426; PI5P4Kalpha enzyme, ADP-Glo luminescence, 60 min; active compounds read low; 1.2% of 330,000 active; max response, %; active = max response of -50% or lower; inconclusive = between -30% and -50%; inactive = -30% or higher; note: value at the top dose of about 77 µM; % is set by controls: 0 for no effect and ±100 for the full control effect
Target sequence (P48426 whole entry, looked up): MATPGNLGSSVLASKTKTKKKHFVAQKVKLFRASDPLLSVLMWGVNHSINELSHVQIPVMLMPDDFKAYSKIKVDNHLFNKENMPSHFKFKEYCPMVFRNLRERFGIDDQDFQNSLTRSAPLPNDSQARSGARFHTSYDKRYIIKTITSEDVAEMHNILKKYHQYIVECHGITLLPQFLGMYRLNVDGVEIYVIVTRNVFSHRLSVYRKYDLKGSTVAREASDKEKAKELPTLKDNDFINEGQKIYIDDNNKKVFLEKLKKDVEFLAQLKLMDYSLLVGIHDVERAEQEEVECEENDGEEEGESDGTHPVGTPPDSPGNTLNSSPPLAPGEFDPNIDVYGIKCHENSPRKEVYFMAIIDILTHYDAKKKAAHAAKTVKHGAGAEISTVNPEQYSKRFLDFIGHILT
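ADP-Glo luminescence end-point after a 60 min room-temperature kinase reaction. PI5P4Kalpha and substrate in HEPES pH 7.4 buffer with EGTA, 0.1% CHAPS and 5% DMSO; ATP at 5 microM final.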
TCR activator: activators of T cell receptors; Potency, µM (series often up to 9.22 µM), for inactives: at the top dose activation of IL-2 secretion, actives largely listed as activators; 330,000 tested, under 10 active; primary human leukocytes, anti-CD3, IL-2 HTRF, 48 h; note: % of control where 0% means no effect
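Readout: HTRF IL-2, Eu-cryptate/d2 antibody pair, 320nm excitation, 665nm emission. Stimulus: a-CD3 beads, no co-stimulation. Cells: primary human leukocytes. Exposure: 48 hr with compound.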
VDR inhibitor: vitamin D3 receptor (human) inhibition; VDR-SRC2-3 peptide fluorescence polarization, 2 h; 0.93% of 400,000 active; Potency, µM, without a hit: max response, negative = inhibition, actives largely listed as inhibitors; AID 504847; P11473; note: potency is the fitted concentration of half-maximal effect; % is set by controls: 0 for no effect and ±100 for the full control effect
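Fluorescence polarization assay measuring small-molecule disruption of VDR binding to the coregulator peptide SRC2-3. Compounds were pin-transferred (23 nl) into the reagent mix and incubated 2 h at room temperature before reading.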
WRN inhibitor: inhibitors of human WRN helicase | AID 651768 | 0.46% of 360,000 active | WRN helicase unwinding, fluorescent forked duplex, kinetic | Potency, µM (titrated, usually from 114 µM), for inactives: top-dose activity change, negative = inhibition, actives largely listed as inhibitors | Q14191; note: potency is the fitted concentration of half-maximal effect; % is set by controls: 0 for no effect and ±100 for the full control effect; nearly all actives have a fitted effect of over 55% in size
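WRN at 20 nM final preincubated with compound 15 min at room temperature; reaction started with 100 nM fluorophore/quencher forked duplex oligonucleotide and 2 mM ATP final. Unwinding followed kinetically by red fluorescence (ex 525, em 598 nm).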
Active calls of the source: *; ? = inconclusive; nt = not tested or not shown; ! = not active in a repeat; [ ] = dose if it differs, or a comment. Compounds with a hit are over-represented: about 3.7% of the library has one in this group of screens. Unless noted, calls come from the whole dose curve; as a rule, active = well fitted curve in the direction sought with a large enough effect; inconclusive = small, poorly fitted or top-dose-only effect, or another doubt; inactive = no such curve, though single readings can be large; an effect the other way counts as inactive or inconclusive.

SMILES	FEN1 inh	PLK1 PBD block	PI5P4Ka inh	TCR activator	VDR inhibitor	WRN inhibitor
CC(=O)Nc1ccc(S(=O)(=O)O)c2cc(S(=O)(=O)O)c(N=Nc3ccc(N=Nc4ccc(S(=O)(=O)O)cc4)c4ccc(S(=O)(=O)O)cc34)c(O)c12	1.26µM*	nt	nt	nt	nt	nt
CCN1CCN(C(=S)c2ccc(Br)cc2)CC1	-7.3%	8.44µM*	nt	nt	?	8.3%
CCN(CC)CCN(C(=O)c1ccco1)c1nc2c(C)cccc2s1	?	nt	nt	nt	18.3%	nt
O=C(O)c1ccc(C[n+]2c(-c3ccccc3)csc2Nc2ccccc2)cc1	-8.5%	?	0.6	-0.9%[46.1 µM]	-17.7%	-2.0%
Cc1sc2nc(-c3cccnc3)[nH]c(=O)c2c1-c1ccccc1	-7.3%	11.9µM*	-12.8	-0.9%	-14.0%	-13.5%
CCOc1ccc(N=Cc2ccc(N(C)C)cc2)c(O)c1	nt	?	-54.0*	nt	nt	-35.4%
O=C(COc1ccccc1F)Nc1ccc2nc(SCC(=O)N3CCc4ccccc43)sc2c1	-4.7%	nt	nt	nt	9.1%	nt
CCCCN(CC)C(=O)/C=C/c1cccc([N+](=O)[O-])c1	-2.9%	26.7µM*	-5.8	-3.0%	3.9%	6.0%
Cc1nn(-c2ccccc2)c(OC(=O)C(C)C)c1Sc1ccccc1	?	nt	nt	nt	70.8µM*	nt
O=C(CSc1n[nH]c(=O)[nH]c1=O)N1CCCCCC1	4.5%	26.7µM*	-14.1	15.9%	?	-0.7%
O=C(O)c1cccc(Nc2ccncc2[N+](=O)[O-])c1	-10.2%	23.8µM*	?	-1.2%	?	-33.0%
C/C=C/Cn1c(SCc2ccc(Cl)cc2)nc2c1c(=O)[nH]c(=O)n2C	-4.3%	?	-10.4	5.6%	?	-23.0%
CCC(C)NCc1ccc(C(=O)OC)o1 (configuration not stated)	-1.8%	23.8µM*	-14.9	nt	?	6.8%
Cc1c(C(=O)NC(=S)Nc2ccc3c4c(cccc24)CC3)cccc1[N+](=O)[O-]	7.5%	-21.4%	0.1	-2.8%	-4.4%	-29.3%[57.1 µM]
Cc1ccc(NC(=O)c2ccc(NCCc3ccccc3)c([N+](=O)[O-])c2)cc1F	-1.7%	38.0%	1.0	4.1%[46.1 µM]	4.3%	-19.9%[57.1 µM]
COc1ccc(CC(=O)NCC2CCCN(Cc3cccc(C(F)(F)F)c3)C2)cc1 (configuration not stated)	18.8%	26.7µM*	0.3	-7.3%	?	-1.3%
Oc1ccccc1/C=N/n1c(COc2ccccc2)n[nH]c1=S	0.1%	?	-10.5	3.4%	-2.5%	-16.6%
CC(C)Sc1nc2c(c(=O)[nH]c(=O)n2C)n1CC(O)COc1ccccc1 (configuration not stated)	-1.3%	23.8µM*	-13.5	3.3%	3.4%	-14.8%
O=C(Nc1nc(-c2ccccn2)cs1)Nc1ccc(F)cc1F	-13.4%	4.74µM*	-17.3	-1.4%	?	7.1%
CCOCc1nnc(NC(=O)c2c(-c3ccccc3)noc2C)s1	-1.6%	29.9µM*	-7.9	4.2%	?	-8.9%
COc1ccc(N2C(S)=C(C#N)C(=O)NC23CCCCC3)cc1	14.4%	-22.1%	7.4	13.5%	50.1µM*	-11.8%
COC(=O)CC1(C(=O)OC)Nc2cc(Cl)c(Cl)cc2S(=O)(=O)N1O (configuration not stated)	nt	9.47µM*	-2.8	nt	nt	11.3%
COc1cc(NC(=O)c2ccccn2)cc(OC)c1OC	4.3%	6.7µM*	?	-3.0%	?	4.0%
COCCN1C(=O)N[C@@H](CCc2ccccc2)C(C(=O)OC)=C1C	nt	nt	nt	nt	-10.2%	nt
O=[N+]([O-])c1ccccc1S(=O)(=O)N1CCCCC1	-6.8%	26.7µM*	-5.0	-0.7%[46.1 µM]	-20.0%	0.8%
SMILES	FEN1 inh	PLK1 PBD block	PI5P4Ka inh	TCR activator	VDR inhibitor	WRN inhibitor
COc1ccc(C(=O)N2CCC3(CCCN(c4cccc(-c5ccccc5)c4)C3)CC2)cc1	nt	nt	nt	nt	-20.0%	nt
Cc1oc2ccc(O)c(CN(C)Cc3ccccc3)c2c1C(=O)Nc1cccc(C(F)(F)F)c1	-18.4%	nt	nt	nt	2.4%	nt
Nc1cccc(C(=O)OCC(=O)Nc2cccc3c2C(=O)c2ccccc2C3=O)c1	0.5%	?	-12.1	2.6%[46.1 µM]	-18.2%	-34.6%
CCn1c(COc2ccccc2)nnc1SCC(=O)NC1CC1	21.3%	-8.1%	8.5	5.8%	12.0%	-3.7%
CCOC(=O)/C=C1/SCC(=O)N1CC(=O)NC12CC3CC(CC(C3)C1)C2	-4.3%	-8.1%	-4.1	1.4%	5.4%	4.4%
O=C1NC(=O)/C(=C/c2ccc(O)cc2)S1	-0.4%	-0.5%	?	-7.3%	-14.7%	-8.5%
CCOc1ccc(C(O)(c2ccccc2)C(CN2CCCC2)c2ccccc2)cc1 (configuration not stated)	-0.3%	5.97µM*	-24.1	0.7%	?	?
COc1ccc(N2CCN(C(=O)Cn3nc(Cc4cccnc4)c4ccccc4c3=O)CC2)cc1	12.6%	nt	nt	nt	-11.6%	nt
O=C(O)c1cc(=O)c2ccccc2[nH]1	0.1%	-0.7%	-15.7	2.4%	4.8%	9.4%
CC(C)(C)n1ncc2c(=O)n(Cc3ccc(Cl)cc3F)cnc21	-16.1%	nt	nt	nt	nt	nt
O=[N+]([O-])c1cccnc1N1CCC(c2cc(-c3ccc(Cl)cc3Cl)n[nH]2)CC1	-15.5%	10.6µM*	12.5	-53.1%	-3.2%	1.7%
NS(=O)(=O)c1ccc(NC(=S)NCc2ccc3c(c2)OCO3)cc1	-0.6%	21.2µM*	2.1	7.0%	0.5%	-5.8%
COC(=O)c1sccc1NC(=O)c1c(Cl)cccc1Cl	-1.5%	-22.1%	1.2	-3.0%	-22.5%	-9.7%
COc1ccc(OC)c(NC(=O)C2CCN(S(=O)(=O)c3c(C)noc3/C=C/c3ccc(C)cc3)CC2)c1	14.0%	nt	nt	nt	9.7%	nt
O=C(CNC(=O)c1ccc(N2C(=O)c3ccccc3C2=O)cc1)OCC(=O)c1cccc2ccccc12	-2.0%	-3.0%	-9.3	2.3%[46.1 µM]	-26.2%	-20.1%[57.1 µM]
CCOc1ccc(NC2=C(Cl)C(=O)N(Cc3ccccc3)C2=O)cc1	-19.3%	-11.1%	nt	-0.7%	-8.2%	-6.2%
CC1CC(NC(=O)Cc2ccc(Br)cc2)CC(C)(C)C1 (configuration not stated)	-11.0%	5.97µM*	2.5	-0.4%[46.1 µM]	?	-6.2%
COC(C[C@@H]1O[C@@H]1[C@H](O)[C@H](C)OCc1ccccc1)OC	3.6%	-11.1%	-85.6*	-12.7%	-25.4%	-8.1%
CC(=O)c1ccc2c3c(cccc13)C(=O)N(CCc1ccccc1)C2=O	-15.3%	-19.6%	-28.7	-2.8%	-2.0%	-4.6%[11.6 µM]
CC(C)C(c1nnnn1Cc1cccs1)N1CCN(C(=O)c2ccco2)CC1 (configuration not stated)	-4.6%	18.9µM*	-14.0	4.1%	-9.1%	4.3%
Cc1ccc(CNC(C)(C)CO)cc1	3.0%	-15.2%	-4.6	-0.9%[46.1 µM]	6.4%	4.5%
CN(C)c1ccc(/C=C/c2ccnc3ccccc23)cc1Br	-5.6%	nt	nt	nt	nt	nt
Cc1ccc(NC(CC(=O)c2ccccc2)C(=O)O)cc1Cl (configuration not stated)	-13.7%	23.8µM*	-6.6	2.4%	?	-5.2%
COc1ccc(-n2ncc(C(=O)N3CCN(C(=O)c4ccco4)CC3)c2C2CCN(C(=O)OC(C)(C)C)CC2)cc1	19.8%	nt	nt	nt	7.8%	nt
c1ccc(CNc2ncnc3nc(N4CCOCC4)[nH]c23)cc1	?	nt	nt	nt	-12.8%	nt
O=C(NC(=O)c1ccc(Cl)cc1)Nc1cc(N2CCCCC2)ncn1	4.0%	26.7µM*	-7.8	-21.9%	?	8.3%
